The structures appear in SMILES notation. The source made the active and inactive calls.
Note: test concentration not given here.

A short description of the first experiment: JC-1 mitochondrial signal, unstimulated adipocytes – cell-based, JC-1 fluorescence, 3T3-L1 adipocytes, 24 h, 100 nL compound, profiling panel (AID 1168). The settings on record: JC-1 mitochondrial fluorescence, higher = more signal, called active from +8 up or from −8 down.
For the compound `CC(CCN1CCc2nc(-c3ccccc3)c(-c3ccccc3)cc2C1)=NO[C@H](C)c1cn([C@@H]2COC[C@H]2O)nn1`, the z-score is -0.673 (inactive).

For the compound `COC(=O)[C@H]1COC(c2ccc(OCCCO)cc2)=N1`, the z-score was 0.203 (inactive).

On to `O=C1[C@H]2[C@H]3[C@H](O)[C@H](O)CC(=NOC[C@@H](O)COCc4ccco4)[C@H]3CC[C@H]2C(=O)N1Cc1ccc2c(c1)OCO2`, for which the z-score was -0.339 (inactive).

For `CC[C@@H](c1ccccc1)n1c(=O)n2n(c1=O)[C@H]1[C@H](O)[C@@H]3O[C@@H]3C(=NOCC=C(C)CCC=C(C)C)[C@H]1CC2`, the z-score was 0.151 (inactive).

For the compound `C[C@@H](c1ccccc1)N1C(=O)[C@H]2[C@H]3[C@H](O)[C@H](O)CC(=NOC[C@@H](O)COCc4ccco4)[C@@H]3CC[C@H]2C1=O`, the z-score is -0.519 (inactive).

Consider `CO[C@H]1O[C@H](CO)[C@@H](OC(=O)Nc2ccc3c(c2)OCO3)[C@H](OC(=O)Nc2ccccc2-c2ccccc2)[C@@H]1OC(=O)Nc1ccccc1-c1ccccc1`, for which the z-score was 1.34 (inactive).

With `NCCCCCNC(=O)[C@@H]1C[C@@H]2C(=O)N3CCC[C@H]3C(=O)N2[C@@H]1c1cccc(OCCO)c1`, the z-score is -0.812 (inactive).

In the case of `C[C@@H]1C=CCC(=O)OC[C@H](C)C(=O)N2CCC[C@H]2C(=O)OC1`, the z-score is -1.27 (inactive).

For the compound `CCCC=C(CCC)[C@@H](NC(=O)c1ccc(-c2ccccc2)cc1)c1ccc(C(=O)OC)cc1`, the z-score is 0.393 (inactive).

On to `CCOC(=O)[C@H](Cc1ccccc1)NC(=O)CCC1CC(OC(=O)NCc2ccc3c(c2)OCO3)CC2(CCCC(COC(=O)NCC3CCCCC3)O2)O1` (some centres not stated), for which the z-score is -0.0648 (inactive).

On to `COc1ccc(COC(=O)NN=C2C[C@@H](O)[C@@H](O)[C@@H]3[C@@H]4C(=O)N(c5ccc(F)cc5F)C(=O)[C@@H]4CC[C@@H]23)cc1`, for which the z-score was 0.301 (inactive).

As to `CC(C)[C@@H](OCc1ccccc1)[C@H](C)C=NO[C@H](C)c1cn([C@H](CO)Cc2ccccc2)nn1`, the z-score was 0.629 (inactive).

In the case of `COC(=O)[C@H](C)NC(=O)CCC1CC(OC(=O)NCc2cccc3ccccc23)CC2(CCCC(COC(=O)NCCc3ccc(Cl)cc3)O2)O1` (some centres not stated), the z-score is -0.294 (inactive).

Consider `COc1ccc(-c2nc3c(c4c2C[C@H](C)OC4)CN(CCC(C)C)CC3)cc1`, for which the z-score was -0.613 (inactive).

As for `O=C(NN=C1C[C@@H](O)[C@@H](O)[C@@H]2[C@@H]3C(=O)N(c4cccc(Oc5ccccc5)c4)C(=O)[C@@H]3CC[C@H]12)OCc1ccccc1`, the z-score was -1.15 (inactive).

`CCOC(=O)CCN1C(=O)[C@H]2[C@H]3[C@H](O)[C@H](O)CC(=NNC(=O)OCc4ccc(OC)cc4)[C@@H]3CC[C@H]2C1=O`: the z-score was -0.0296 (inactive).

For `CCN1C(=O)[C@H]2[C@H]3[C@H](O)C=CC(=O)[C@@H]3CC[C@H]2C1=O`, the z-score is -0.661 (inactive).

For the compound `C=C(CCCC)C(=O)CC[C@@H](OC(C)=O)c1cccc(OCCO)c1`, the z-score is -0.673 (inactive).

Regarding `O=C1C[C@]2(c3ccc([N+](=O)[O-])cc3)C(=O)N(CCN3CCOCC3)c3cc(CO)ccc3[C@H]2N1CC12CC3CC(CC(C3)C1)C2`, the z-score was 0.0692 (inactive).

In the case of `[N-]=[N+]=NCc1ccccc1[C@@H]1OC(c2ccc(OCCCO)cc2)=N[C@]1(Cc1ccccc1)C(=O)N1CCOCC1`, the z-score is 1.05 (inactive).

For `CC(C)N1CC=CC23O[C@@H]4C=CCCOC(=O)C4[C@H]2C(=O)N(CCCCCCO)[C@@H]3C1=O` (some centres not stated), the z-score was 0.294 (inactive).

Regarding `CCCNC(=O)[C@@H]1c2ccccc2C(=O)N(Cc2ccccc2Cl)[C@H]1c1ccc(CO)cc1`, the z-score was 0.0089 (inactive).

Regarding `CCN1C(=O)[C@H]2[C@H]3[C@H](O)[C@H](O)CC(=NOCc4ccccc4)[C@H]3CC[C@H]2C1=O`, the z-score is -1.37 (inactive).

On to `C[C@H](c1ccccc1)N1C(=O)[C@H]2[C@H]3[C@H](O)[C@H](O)CC(=O)[C@@H]3CC[C@H]2C1=O`, for which the z-score is -0.239 (inactive).

Turning to `COC(=O)C1=C(C)[C@@H](O)[C@@H](C)[C@H](c2c(OC)c(OC)c(C)c(OC)c2OC)O1`, the z-score is 0.657 (inactive).

Take `CC(=O)OC[C@H]1O[C@H](CC=NOC[C@@H](C)[C@H](OCc2ccccc2)C(C)C)C=C[C@@H]1OC(C)=O`: the z-score was -1.71 (inactive).

The next experiment in a line: JC-1 mitochondrial signal, unstimulated myeloma cells – cell-based, JC-1 fluorescence, RPMI8226, 24 h, 100 nL compound, profiling panel (AID 1169). The settings on record: JC-1 mitochondrial potential fluorescence, higher = more signal.
On to `COCCCNC(=O)[C@@]1(Sc2ccc(C)cc2)CC(=O)N(Cc2ccccc2)[C@@H]1c1ccc(CO)cc1I`, for which the z-score is -0.617.

Consider `COC(=O)[C@H](C)NC(=O)CCC1CC(OC(=O)NCCc2ccc(F)cc2)CC2(CCCC(COC(=O)NCC(c3ccccc3)c3ccccc3)O2)O1` (some centres not stated), for which the z-score is -0.379.

For the compound `COc1ccccc1CN1C(=O)c2ccccc2[C@@H](C(=O)NCC(F)(F)F)[C@@H]1c1ccc(CO)cc1`, the z-score was 0.28.

As to `Cc1cc2c(c(=O)o1)[C@H](O)[C@H]1O[C@H]1C2=O`, the z-score is 0.433.

Compound `CCN(CC)c1ccc(N2CC=CC34O[C@@H]5/C=C\CCC(C)OC(=O)C5[C@H]3C(=O)N(CCCO)[C@@H]4C2=O)cc1` (some centres not stated) showed a z-score of -0.245.

For `O=C1O[C@@H](c2ccccc2)[C@@H](c2ccccc2)N2[C@@H](c3ccccc3OCCO)[C@]3(C(=O)Nc4ccc(C#CCCO)cc43)[C@@H](C(=O)O)[C@H]12`, the z-score is -0.231.

As to `COc1ccc([Si](C)(C)[C@@H]2[C@@H](CC(=O)N3CCC[C@H]3CO)O[C@]3(C(=O)N(Cc4cccc(N5CCC5=O)c4)c4ccccc43)[C@H]2C)cc1`, the z-score is -1.

Consider `CC(C)(C)N1CC=CC23O[C@@H]4C=CCCOC(=O)C4[C@H]2C(=O)N(CCCCCO)[C@@H]3C1=O` (some centres not stated), for which the z-score is 0.117.

Consider `COc1cccc([C@@H]2Oc3ccc(Br)cc3C(=O)[C@H]2O)c1`, for which the z-score was -0.0726.

Take `CO[C@H]1COC(=O)[C@@H]2CCCN2C(=O)CC=C[C@@H](C)[C@H](OC)COC(=O)CC=C[C@@H]1C`: the z-score is -1.13.

In turn, `CC(CCN1CCc2nc(-c3ccccc3)c(-c3ccccc3)cc2C1)=NO[C@H](C)c1cn([C@@H]2COC[C@H]2O)nn1` registered a z-score of -0.291.

In turn, `COC(=O)[C@H]1COC(c2ccc(OCCCO)cc2)=N1` displayed a z-score of -0.16.

With `O=C1[C@H]2[C@H]3[C@H](O)[C@H](O)CC(=NOC[C@@H](O)COCc4ccco4)[C@H]3CC[C@H]2C(=O)N1Cc1ccc2c(c1)OCO2`, the z-score was -0.149.

For the compound `CC[C@@H](c1ccccc1)n1c(=O)n2n(c1=O)[C@H]1[C@H](O)[C@@H]3O[C@@H]3C(=NOCC=C(C)CCC=C(C)C)[C@H]1CC2`, the z-score was -0.829.

`C[C@@H](c1ccccc1)N1C(=O)[C@H]2[C@H]3[C@H](O)[C@H](O)CC(=NOC[C@@H](O)COCc4ccco4)[C@@H]3CC[C@H]2C1=O` came in with a z-score of -0.287.

Compound `CO[C@H]1O[C@H](CO)[C@@H](OC(=O)Nc2ccc3c(c2)OCO3)[C@H](OC(=O)Nc2ccccc2-c2ccccc2)[C@@H]1OC(=O)Nc1ccccc1-c1ccccc1` displayed a z-score of -1.11.

On to `NCCCCCNC(=O)[C@@H]1C[C@@H]2C(=O)N3CCC[C@H]3C(=O)N2[C@@H]1c1cccc(OCCO)c1`, for which the z-score was 0.167.

The compound `C[C@@H]1C=CCC(=O)OC[C@H](C)C(=O)N2CCC[C@H]2C(=O)OC1` yielded a z-score of 0.363.

`CCCC=C(CCC)[C@@H](NC(=O)c1ccc(-c2ccccc2)cc1)c1ccc(C(=O)OC)cc1` returned a z-score of -0.834.

`CCOC(=O)[C@H](Cc1ccccc1)NC(=O)CCC1CC(OC(=O)NCc2ccc3c(c2)OCO3)CC2(CCCC(COC(=O)NCC3CCCCC3)O2)O1` (some centres not stated) displayed a z-score of -0.00903.

`COc1ccc(COC(=O)NN=C2C[C@@H](O)[C@@H](O)[C@@H]3[C@@H]4C(=O)N(c5ccc(F)cc5F)C(=O)[C@@H]4CC[C@@H]23)cc1`: the z-score is -0.195.

In turn, `CC(C)[C@@H](OCc1ccccc1)[C@H](C)C=NO[C@H](C)c1cn([C@H](CO)Cc2ccccc2)nn1` returned a z-score of 0.339.

Compound `COC(=O)[C@H](C)NC(=O)CCC1CC(OC(=O)NCc2cccc3ccccc23)CC2(CCCC(COC(=O)NCCc3ccc(Cl)cc3)O2)O1` (some centres not stated) had a z-score of -0.318.

`COc1ccc(-c2nc3c(c4c2C[C@H](C)OC4)CN(CCC(C)C)CC3)cc1` showed a z-score of 0.0911.

The compound `O=C(NN=C1C[C@@H](O)[C@@H](O)[C@@H]2[C@@H]3C(=O)N(c4cccc(Oc5ccccc5)c4)C(=O)[C@@H]3CC[C@H]12)OCc1ccccc1` returned a z-score of 0.0901.

`CCOC(=O)CCN1C(=O)[C@H]2[C@H]3[C@H](O)[C@H](O)CC(=NNC(=O)OCc4ccc(OC)cc4)[C@@H]3CC[C@H]2C1=O`: the z-score was -0.91.

Compound `CCN1C(=O)[C@H]2[C@H]3[C@H](O)C=CC(=O)[C@@H]3CC[C@H]2C1=O` came in with a z-score of -0.408.

Turning to `C=C(CCCC)C(=O)CC[C@@H](OC(C)=O)c1cccc(OCCO)c1`, the z-score is 0.452.

Consider `O=C1C[C@]2(c3ccc([N+](=O)[O-])cc3)C(=O)N(CCN3CCOCC3)c3cc(CO)ccc3[C@H]2N1CC12CC3CC(CC(C3)C1)C2`, for which the z-score was -0.043.

Turning to `[N-]=[N+]=NCc1ccccc1[C@@H]1OC(c2ccc(OCCCO)cc2)=N[C@]1(Cc1ccccc1)C(=O)N1CCOCC1`, the z-score is -1.39.

Consider `CC(C)N1CC=CC23O[C@@H]4C=CCCOC(=O)C4[C@H]2C(=O)N(CCCCCCO)[C@@H]3C1=O` (some centres not stated), for which the z-score was 0.936.

In turn, `CCCNC(=O)[C@@H]1c2ccccc2C(=O)N(Cc2ccccc2Cl)[C@H]1c1ccc(CO)cc1` returned a z-score of 0.325.

Compound `CCN1C(=O)[C@H]2[C@H]3[C@H](O)[C@H](O)CC(=NOCc4ccccc4)[C@H]3CC[C@H]2C1=O` returned a z-score of 0.462.

In turn, `C[C@H](c1ccccc1)N1C(=O)[C@H]2[C@H]3[C@H](O)[C@H](O)CC(=O)[C@@H]3CC[C@H]2C1=O` came in with a z-score of -0.0521.

`COC(=O)C1=C(C)[C@@H](O)[C@@H](C)[C@H](c2c(OC)c(OC)c(C)c(OC)c2OC)O1` displayed a z-score of 0.267.

Turning to `CC(=O)OC[C@H]1O[C@H](CC=NOC[C@@H](C)[C@H](OCc2ccccc2)C(C)C)C=C[C@@H]1OC(C)=O`, the z-score worked out at 1.17.

These data come from PubChem BioAssay.
